In the library only some 3% were active in any assay of this set; here they are far more common.
15-hLO-2 inh: qHTS Assay for Inhibitors of 15-hLO-2 (15-human lipoxygenase 2); actives 0.56% (n = 110,000); purified 15hLO-2, xylenol orange hydroperoxide absorbance; AID 881, 2007; Potency, µM (doses to about 57.1 µM), inactives show top-dose activity change, negative = inhibition, usual class: inhibitors; Polyunsaturated fatty acid lipoxygenase ALOX15B (Homo sapiens), O15296; note: potency is the fitted concentration of half-maximal effect; nearly all actives have a fitted effect of over 60% in size
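Screening format was qHTS against 50 nM purified 15hLO-2 in Hepes pH 7.5 with detergent. Activity follows hydroperoxide formation from 45 uM arachidonic acid, measured as 573:405 nm absorbance ratio of the ferric-xylenol orange complex.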
IMPase cell inh: qHTS Assay for Identifying the Cell-Membrane Permeable IMPase Inhibitors; AID 901, 2007; Inositol monophosphatase 1 (Rattus norvegicus), P97697; inhibition (IP1 accumulation), % at 46.1 µM; 120,000 tested, under 10 active; CHO-M1 cells, IP1 accumulation, HTRF TR-FRET ratio; active = well fitted curve in the direction sought with a large enough effect in the signal ratio, not every such curve was filed as active; inconclusive = small, poorly fitted or top-dose-only effect, or a change in a side signal; inactive = no such curve, though single readings can be large or run the other way; the % refers to the signal ratio;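 note: cells stimulated with carbachol in lithium chloride buffer; plate controls were DMSO basal wells for no effect and reference inhibitor wells for full effect; higher means more IMPase inhibition seen as more IP1 and lower FRET ratio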
Target sequence (P97697 whole entry, looked up): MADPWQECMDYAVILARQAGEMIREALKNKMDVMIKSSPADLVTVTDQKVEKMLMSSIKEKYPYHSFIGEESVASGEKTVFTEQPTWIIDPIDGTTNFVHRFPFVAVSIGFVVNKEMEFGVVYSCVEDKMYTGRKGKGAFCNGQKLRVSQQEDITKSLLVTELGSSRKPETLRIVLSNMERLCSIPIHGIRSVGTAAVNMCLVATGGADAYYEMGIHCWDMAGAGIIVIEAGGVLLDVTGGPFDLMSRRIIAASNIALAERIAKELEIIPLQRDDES
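Cellular IMPase inhibition is scored as a rise in cytosolic IP1, detected by competitive TR-FRET between d2-labelled IP1 and a europium anti-IP1 antibody. M1-expressing CHO cells were stimulated with carbachol for 30 min at 37C, with lithium (50 mM LiCl) present in the buffer.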
PNC inhibitor: High Content Assay for Compounds that inhibit the Assembly of the Perinucleolar Compartment | actives 3.1% (n = 140,000) | PC3M PTB-GFP, PNC prevalence imaging, 16 h; active compounds read low | activity change (PNC), negative = inhibition, % at 10 µM;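 active = readout at or below -70, meaning at least 70% loss of cells showing the perinucleolar compartment, a nuclear body marking cancer cells; inconclusive = readout between -30 and a set limit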;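 note: plate controls were DMSO wells for no effect and camptothecin positive control wells for full effect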
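Compounds are pinned in duplicate onto adhered PC3M cells stably expressing GFP-tagged PTB and incubated 16 h at 37 C. Cells are then fixed, nuclei stained with Hoechst, and PNC-positive cells counted.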
ALOX12 inhib: qHTS Assay for Inhibitors of 12-hLO (12-human lipoxygenase); Polyunsaturated fatty acid lipoxygenase ALOX12 (Homo sapiens), P18054; purified 12-hLO, xylenol orange hydroperoxide absorbance; Potency, µM (top dose mostly 57.1 µM), for the others: at the highest dose activity change, negative = inhibition, hits mostly inhibitors; actives 0.12% (n = 150,000); AID 1452, 2008; note: potency is the fitted concentration of half-maximal effect; nearly all actives have a fitted effect of over 55% in size
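Purified human 12hLO (150 nM), preincubated 15 min with compound, then 40 uM arachidonic acid for 30 min, room temperature, Hepes pH 7.0 with 0.01% Triton X-100. Hydroperoxide detected by ferrous iron/xylenol orange; 573/405 nm absorbance ratio gives reaction progress.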
Active calls of the source: *; [ ] = another dose, or the depositor's remark. Unless noted, calls come from the whole dose curve; as a rule, active = well fitted curve in the direction sought with a large enough effect; inconclusive = small, poorly fitted or top-dose-only effect, or another doubt; inactive = no such curve, though single readings can be large; an effect the other way counts as inactive or inconclusive. Unless noted, % is set by controls: 0 for no effect and ±100 for the full control effect.

For CCN(CC)S(=O)(=O)c1ccc(N2CCOCC2)c(NS(=O)(=O)c2cc(C(C)(C)C)ccc2C)c1 the results were PNC inhibitor inconclusive and ALOX12 inhib -2%.
`O=C(NCc1ccco1)c1csc(Nc2ccccc2Cl)n1` gave 15-hLO-2 inh -4%, IMPase cell inh -5, PNC inhibitor -117* and ALOX12 inhib -3%.
`C[C@H](N)C(=O)OC(C)(C)Cc1ccc(Cl)cc1` gave 15-hLO-2 inh 36%, IMPase cell inh -4 and ALOX12 inhib -4%.
`Cc1ccc(S(=O)(=O)n2ccc3cccnc32)cc1` gave IMPase cell inh -4, PNC inhibitor -100* and ALOX12 inhib -4%.
`c1ccc(Cn2ncc3c(NCc4ccco4)ncnc32)cc1` gave 15-hLO-2 inh -1%, IMPase cell inh 3, PNC inhibitor -105* and ALOX12 inhib -9%.
Screening CCCCCCn1c(CN2CCN(C(=O)c3ccco3)CC2)nc2c1c(=O)n(C)c(=O)n2C returned IMPase cell inh inconclusive, PNC inhibitor -122* and ALOX12 inhib 9%.
CCN(CC)S(=O)(=O)c1ccc(F)c(C(=O)NCCC(C)C)c1 was read as IMPase cell inh 8, PNC inhibitor -100* and ALOX12 inhib 0%.
For CC(C)C(=O)NC(=S)Nc1ccccc1C(=O)NC1CCCCC1 the results were PNC inhibitor -114* and ALOX12 inhib -10%.
COc1cc(OC)c(-c2nn3c(-c4cccnc4)nnc3s2)cc1OC was read as 15-hLO-2 inh -5%, IMPase cell inh 0, PNC inhibitor -2 and ALOX12 inhib -2%.
For CCOC(=O)Cc1csc(NC(=O)c2sc3nc4cc(C)ccc4cc3c2N)n1 the results were IMPase cell inh -5, PNC inhibitor -24 and ALOX12 inhib -12%.
`CCOc1ccccc1C(=O)N[C@H](C(=O)OCc1cc([N+](=O)[O-])cc2c1OCOC2)C(C)C` gave IMPase cell inh -2, PNC inhibitor inconclusive and ALOX12 inhib 1%.
`CC(=O)Nc1ccc(S(=O)(=O)NCc2ccc(C(=O)NC(C)c3ccccc3)cc2)cc1` (configuration not stated) gave 15-hLO-2 inh -3%, IMPase cell inh -1, PNC inhibitor -17 and ALOX12 inhib -4%.
COc1cccc(Cn2c(=O)c(-c3cccs3)nc3cnc(OC)nc32)c1 was read as 15-hLO-2 inh 8%.
`CC(C)CNS(=O)(=O)c1ccc(S(=O)(=O)N2CCN(CCC#N)CC2)cc1` gave 15-hLO-2 inh -5%, IMPase cell inh -4, PNC inhibitor 5 and ALOX12 inhib 5%.
For O=C(Nc1ccc2c(c1)OCCO2)C1CCN(C(=O)c2ccccc2)CC1 the results were 15-hLO-2 inh 8%, IMPase cell inh 0, PNC inhibitor -105* and ALOX12 inhib 5%.
Screening O=C(Nc1cccc(F)c1)c1ccc(-c2ccccc2C(F)(F)F)o1 returned PNC inhibitor -10 and ALOX12 inhib 2%.
N#CCSc1nnc(COc2cccc3ccccc23)n1-c1cccc(Cl)c1 was read as 15-hLO-2 inh -18%, IMPase cell inh 7, PNC inhibitor -80* and ALOX12 inhib -9%.
For CC(=O)c1cccc(-n2nnnc2SCC(=O)Nc2ccccc2N2CCCCC2)c1 the results were 15-hLO-2 inh 0%, IMPase cell inh 3, PNC inhibitor -106* and ALOX12 inhib -3%.
COc1ccc(N=C2SC(CC(=O)Nc3ccccc3OC)C(=O)N2Cc2ccco2)cc1 (configuration not stated) was read as PNC inhibitor -104* and ALOX12 inhib -1%.
`CN(C)Cc1ccccc1-c1cncnc1Nc1ccc(F)cc1` gave 15-hLO-2 inh 8% and ALOX12 inhib 0%.
`CC1(C)Cc2nc3sc4c(N(CCO)CCO)ncnc4c3cc2CO1` gave 15-hLO-2 inh -1%, IMPase cell inh -2, PNC inhibitor 20 and ALOX12 inhib 3%.
Screening OCCNc1nc(Nc2ccccc2)nc2ccccc12 returned IMPase cell inh 8, PNC inhibitor -119* and ALOX12 inhib -8%.
CC(C)C[C@@H](CC(=O)N[C@@H](CCCN)CC(=O)N[C@@H]1CCNC[C@H]1C(=O)N[C@H](CC(=O)N[C@@H](CCC(=O)O)CC(=O)O)Cc1ccccc1)NC(=O)[C@@H]1CCCC[C@H]1N was read as ALOX12 inhib -1%.
COc1ccc2c(c1)C1=NN(/C(C)=C\C(C)=O)C(c3ccccc3)C1CC2 (configuration not stated) was read as IMPase cell inh 17, PNC inhibitor inconclusive and ALOX12 inhib -4%.
Screening COc1ccc(-c2nnc(SC)n2C)cc1 returned 15-hLO-2 inh -5%, IMPase cell inh 7[9.22 µM], PNC inhibitor 26 and ALOX12 inhib -3%.
CCc1cccc2c(C(=O)CSc3nncn3-c3ccc(OC)cc3)c[nH]c12 was read as PNC inhibitor -104* and ALOX12 inhib 2%.
For CCOc1ccc(-n2c(SCC)nc3c(c2=O)SCC3)cc1 the results were 15-hLO-2 inh -2%, IMPase cell inh 11, PNC inhibitor 2 and ALOX12 inhib 3%.
For CCNc1ncc2nc(-c3cccs3)c(=O)n(CCC#N)c2n1 the results were 15-hLO-2 inh -23%.
O=C(NCc1ccco1)c1cccc2c1C(=O)N(C1CCCCC1)C2 was read as IMPase cell inh -2, PNC inhibitor -100* and ALOX12 inhib 0%.
Screening Cc1nc2ccc(S(=O)(=O)NCC(=O)N3CCC(C)CC3)cc2s1 returned 15-hLO-2 inh 0%, IMPase cell inh -9, PNC inhibitor 1 and ALOX12 inhib 1%.
`CCn1c(-c2ccccc2O)n[nH]c1=S` gave 15-hLO-2 inh 0%, IMPase cell inh -7, PNC inhibitor -115* and ALOX12 inhib 3%.
For Cc1noc(C)c1CN1C(=O)NC(Cc2ccccc2)(Cc2ccccc2)C1=O the results were 15-hLO-2 inh -8%, IMPase cell inh 9, PNC inhibitor -107* and ALOX12 inhib 1%.
`CCCCCOc1ccc(/C=C/C(=O)Nc2sc(C)c(C)c2C(=O)OCC)cc1OC` gave IMPase cell inh -2.
For CN(C)C1C(=O)C(C(N)=O)C(=O)C2(O)C(=O)C3C(=O)c4c(O)ccc(Cl)c4C(O)C3CC12 (configuration not stated) the results were 15-hLO-2 inh -1%[0.0915 µM] and ALOX12 inhib -2%[0.00818 µM].
`CCCCSc1nc2c(cnn2-c2ccc(C)c(C)c2)c(=O)[nH]1` gave 15-hLO-2 inh 2%, IMPase cell inh -11, PNC inhibitor 21 and ALOX12 inhib -3%.
For ClCc1csc(-c2ccc(Cl)cc2)n1 the results were PNC inhibitor -113* and ALOX12 inhib 0%.
C[C@H](NC(=O)Cn1cncn1)c1ccccc1 was read as 15-hLO-2 inh -4%, IMPase cell inh 10, PNC inhibitor -100* and ALOX12 inhib 4%.

Screening results as filed in PubChem.
